Of roughly 21,000 targets only a part is listed; those with the largest changes were picked by preference.
Compound: Cc1cc(ccc1-c1ccccc1)C(=O)N1CCCN(CC1)C(=O)CCl [compound 10]
Experiment: probe-labelled cysteine peptide fold change vs DMSO (competition) (log2 fold change); higher = less target engagement (more negative = stronger competition)
Conditions: THP-1, incubation time: 4 h
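Further: competitive profiling in live THP-1 cells: cysteine peptides tagged with an iodoacetamide desthiobiotin (IA-DTB) probe, intensity after compound treatment relative to DMSO-treated cells.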

UniProt P28838, sequence (P28838 whole entry, looked up): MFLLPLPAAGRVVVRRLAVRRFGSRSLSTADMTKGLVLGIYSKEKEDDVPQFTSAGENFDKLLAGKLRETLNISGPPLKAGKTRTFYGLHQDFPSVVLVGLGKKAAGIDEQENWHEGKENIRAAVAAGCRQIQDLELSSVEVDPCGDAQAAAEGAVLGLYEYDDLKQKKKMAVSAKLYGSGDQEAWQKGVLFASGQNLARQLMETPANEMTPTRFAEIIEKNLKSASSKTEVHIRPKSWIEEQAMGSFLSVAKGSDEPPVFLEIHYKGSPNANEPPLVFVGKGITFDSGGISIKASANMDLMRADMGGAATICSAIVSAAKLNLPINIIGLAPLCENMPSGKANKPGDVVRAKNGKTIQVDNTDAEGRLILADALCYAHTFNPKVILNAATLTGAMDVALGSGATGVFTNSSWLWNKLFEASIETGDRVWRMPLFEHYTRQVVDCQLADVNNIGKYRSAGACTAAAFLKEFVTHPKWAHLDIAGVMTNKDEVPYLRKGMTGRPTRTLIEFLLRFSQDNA
UniProt Q9P2X3, sequence (Q9P2X3 whole entry, looked up): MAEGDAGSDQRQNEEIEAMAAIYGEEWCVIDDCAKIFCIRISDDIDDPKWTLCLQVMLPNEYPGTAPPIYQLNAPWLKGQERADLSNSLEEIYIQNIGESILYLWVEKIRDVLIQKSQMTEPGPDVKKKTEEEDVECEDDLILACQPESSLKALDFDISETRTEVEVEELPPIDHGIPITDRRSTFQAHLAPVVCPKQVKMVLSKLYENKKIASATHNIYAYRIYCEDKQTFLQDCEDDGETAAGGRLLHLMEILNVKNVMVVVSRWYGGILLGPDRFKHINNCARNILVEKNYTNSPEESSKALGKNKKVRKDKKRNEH
UniProt O95757, sequence (O95757 whole entry, looked up): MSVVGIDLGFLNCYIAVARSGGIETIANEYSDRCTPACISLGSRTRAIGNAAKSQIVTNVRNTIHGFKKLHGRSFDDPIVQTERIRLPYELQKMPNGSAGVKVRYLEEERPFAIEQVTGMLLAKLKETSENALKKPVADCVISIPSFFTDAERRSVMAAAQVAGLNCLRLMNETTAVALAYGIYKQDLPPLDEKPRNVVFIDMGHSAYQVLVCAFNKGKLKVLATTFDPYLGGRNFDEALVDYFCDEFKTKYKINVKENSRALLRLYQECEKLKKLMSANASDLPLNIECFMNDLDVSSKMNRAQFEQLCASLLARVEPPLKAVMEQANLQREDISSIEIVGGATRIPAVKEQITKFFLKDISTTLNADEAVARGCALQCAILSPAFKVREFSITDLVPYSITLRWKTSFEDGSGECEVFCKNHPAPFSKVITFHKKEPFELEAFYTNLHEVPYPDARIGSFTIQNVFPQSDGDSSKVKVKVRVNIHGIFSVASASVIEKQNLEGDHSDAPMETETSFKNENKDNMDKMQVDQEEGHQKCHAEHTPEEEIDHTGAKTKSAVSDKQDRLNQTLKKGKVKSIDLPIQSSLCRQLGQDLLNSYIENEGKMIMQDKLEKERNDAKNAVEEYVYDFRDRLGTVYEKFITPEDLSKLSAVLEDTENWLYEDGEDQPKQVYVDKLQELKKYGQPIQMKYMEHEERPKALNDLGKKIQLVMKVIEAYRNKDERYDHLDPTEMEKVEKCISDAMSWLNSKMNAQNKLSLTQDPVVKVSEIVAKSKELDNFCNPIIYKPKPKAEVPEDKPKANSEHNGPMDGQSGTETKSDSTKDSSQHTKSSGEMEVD
UniProt P30519, sequence (P30519 whole entry, looked up): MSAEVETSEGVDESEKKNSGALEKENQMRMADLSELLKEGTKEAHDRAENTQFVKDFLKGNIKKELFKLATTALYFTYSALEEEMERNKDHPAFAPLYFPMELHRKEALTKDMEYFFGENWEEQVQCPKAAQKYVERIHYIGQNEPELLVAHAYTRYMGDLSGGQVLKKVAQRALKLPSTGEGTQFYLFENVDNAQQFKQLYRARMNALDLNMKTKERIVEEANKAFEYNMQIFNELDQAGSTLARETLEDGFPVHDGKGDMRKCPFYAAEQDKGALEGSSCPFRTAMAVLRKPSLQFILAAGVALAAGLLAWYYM
UniProt Q00839, sequence (Q00839 whole entry, looked up): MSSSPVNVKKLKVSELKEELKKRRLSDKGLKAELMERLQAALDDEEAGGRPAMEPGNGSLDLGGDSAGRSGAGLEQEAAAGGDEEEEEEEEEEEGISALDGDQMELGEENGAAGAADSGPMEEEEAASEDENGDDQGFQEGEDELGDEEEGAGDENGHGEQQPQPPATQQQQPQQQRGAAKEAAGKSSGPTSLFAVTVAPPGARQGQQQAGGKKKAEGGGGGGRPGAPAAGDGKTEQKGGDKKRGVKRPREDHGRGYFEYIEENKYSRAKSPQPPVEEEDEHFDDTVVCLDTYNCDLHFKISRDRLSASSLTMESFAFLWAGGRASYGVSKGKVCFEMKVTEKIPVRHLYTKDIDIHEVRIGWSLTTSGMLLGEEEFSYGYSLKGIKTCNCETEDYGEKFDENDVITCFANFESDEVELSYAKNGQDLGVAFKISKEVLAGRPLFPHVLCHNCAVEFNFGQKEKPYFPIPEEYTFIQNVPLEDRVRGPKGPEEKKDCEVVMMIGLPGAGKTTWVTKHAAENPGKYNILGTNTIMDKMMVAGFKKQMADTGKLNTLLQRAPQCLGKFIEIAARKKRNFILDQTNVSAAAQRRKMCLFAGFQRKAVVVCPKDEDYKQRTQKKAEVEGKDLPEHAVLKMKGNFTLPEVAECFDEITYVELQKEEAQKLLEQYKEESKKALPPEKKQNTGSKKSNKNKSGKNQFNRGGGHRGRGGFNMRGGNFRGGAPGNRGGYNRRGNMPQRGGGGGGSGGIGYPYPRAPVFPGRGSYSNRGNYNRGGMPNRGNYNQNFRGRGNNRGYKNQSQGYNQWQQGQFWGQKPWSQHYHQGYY
UniProt Q16666, sequence (Q16666 whole entry, looked up): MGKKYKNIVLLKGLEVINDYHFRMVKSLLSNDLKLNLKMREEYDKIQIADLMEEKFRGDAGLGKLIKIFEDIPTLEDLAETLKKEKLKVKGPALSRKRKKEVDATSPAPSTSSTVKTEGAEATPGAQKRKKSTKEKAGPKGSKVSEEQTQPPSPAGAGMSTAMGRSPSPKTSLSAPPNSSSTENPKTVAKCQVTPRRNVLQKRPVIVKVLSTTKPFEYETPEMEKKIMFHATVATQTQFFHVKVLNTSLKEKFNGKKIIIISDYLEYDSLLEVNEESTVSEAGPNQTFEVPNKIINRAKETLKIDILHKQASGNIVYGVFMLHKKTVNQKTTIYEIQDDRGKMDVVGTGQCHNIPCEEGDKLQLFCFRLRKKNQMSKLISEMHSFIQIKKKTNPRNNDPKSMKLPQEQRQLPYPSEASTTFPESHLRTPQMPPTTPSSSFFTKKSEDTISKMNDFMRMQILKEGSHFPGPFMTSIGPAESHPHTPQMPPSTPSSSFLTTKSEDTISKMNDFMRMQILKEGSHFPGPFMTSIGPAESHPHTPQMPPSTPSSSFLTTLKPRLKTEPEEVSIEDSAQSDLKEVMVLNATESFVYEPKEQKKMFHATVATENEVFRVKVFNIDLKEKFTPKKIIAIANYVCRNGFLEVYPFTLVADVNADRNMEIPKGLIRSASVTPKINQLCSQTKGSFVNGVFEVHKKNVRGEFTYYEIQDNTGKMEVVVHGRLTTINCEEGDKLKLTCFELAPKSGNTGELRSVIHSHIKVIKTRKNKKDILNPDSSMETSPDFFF
UniProt Q96CX2, sequence (Q96CX2 whole entry): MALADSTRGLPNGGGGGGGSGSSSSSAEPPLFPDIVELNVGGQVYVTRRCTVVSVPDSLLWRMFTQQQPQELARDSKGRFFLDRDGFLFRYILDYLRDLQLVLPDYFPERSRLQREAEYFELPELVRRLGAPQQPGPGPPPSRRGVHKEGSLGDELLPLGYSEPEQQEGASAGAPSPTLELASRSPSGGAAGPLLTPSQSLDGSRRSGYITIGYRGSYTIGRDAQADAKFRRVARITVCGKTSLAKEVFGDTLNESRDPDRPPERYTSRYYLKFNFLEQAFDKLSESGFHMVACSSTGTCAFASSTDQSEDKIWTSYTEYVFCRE
UniProt Q8WVV9, sequence (Q8WVV9 whole entry, looked up): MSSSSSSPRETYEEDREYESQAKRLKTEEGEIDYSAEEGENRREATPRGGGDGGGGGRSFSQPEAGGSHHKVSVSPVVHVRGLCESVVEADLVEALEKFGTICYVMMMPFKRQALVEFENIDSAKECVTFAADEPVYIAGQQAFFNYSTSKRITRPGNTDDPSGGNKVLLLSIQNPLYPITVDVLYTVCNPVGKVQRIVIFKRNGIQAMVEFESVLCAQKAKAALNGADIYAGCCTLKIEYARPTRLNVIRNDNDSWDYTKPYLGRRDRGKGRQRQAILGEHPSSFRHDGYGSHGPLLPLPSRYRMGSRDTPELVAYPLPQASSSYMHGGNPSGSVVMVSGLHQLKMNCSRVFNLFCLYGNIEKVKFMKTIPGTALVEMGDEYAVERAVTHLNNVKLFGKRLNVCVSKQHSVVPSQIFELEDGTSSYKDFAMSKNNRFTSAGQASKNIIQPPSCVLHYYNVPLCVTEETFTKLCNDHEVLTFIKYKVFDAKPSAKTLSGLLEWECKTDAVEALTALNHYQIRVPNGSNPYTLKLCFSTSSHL
UniProt P50213, sequence (P50213 whole entry, looked up): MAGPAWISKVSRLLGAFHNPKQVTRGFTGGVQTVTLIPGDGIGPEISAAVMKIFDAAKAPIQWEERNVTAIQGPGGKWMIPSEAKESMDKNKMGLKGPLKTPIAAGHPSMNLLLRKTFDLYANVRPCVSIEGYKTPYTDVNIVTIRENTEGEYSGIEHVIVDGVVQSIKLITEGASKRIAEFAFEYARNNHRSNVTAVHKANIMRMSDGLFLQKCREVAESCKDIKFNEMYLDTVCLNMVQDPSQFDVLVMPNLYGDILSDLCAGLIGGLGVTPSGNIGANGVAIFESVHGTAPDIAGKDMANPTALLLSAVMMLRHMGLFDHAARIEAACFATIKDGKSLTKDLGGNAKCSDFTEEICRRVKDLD

Target	probe-labelled cysteine peptide fold change (10 µM)	probe-labelled cysteine peptide fold change (50 µM)
IKZF1_Q13422_175+178_CHLCNYACR (UniProt Q13422)	-0.0534	-0.482
HNRNPK_P61978_184+185_LFQECCPHSTDRVVLIGGKPDR (UniProt P61978)	-0.234	-1.28
HNRNPU_Q00839_648_GNFTLPEVAECFDEITYVELQK (UniProt Q00839)	0.16	0.0148
ITGB2_P05107_472_CDTGYIGK (UniProt P05107)	0.101	-0.117
KDM3A_Q9Y4C1_467_AGVNSDSPNNCSGK (UniProt Q9Y4C1)	-0.0265	0.0124
HSPA4L_O95757_540_CHAEHTPEEEIDHTGAK (UniProt O95757)	-0.0538	-0.483
IQGAP1_P46940_57_RWMEACLGEDLPPTTELEEGLR (UniProt P46940)	0.00789	0.0214
HSP90AB1_P08238_412_CLELFSELAEDK (UniProt P08238)	0.16	0.151
KRT75_O95678_460_LLEGEECR<|>NEFH_P12036_411_LLEGEECR<|>KRT76_Q7RTS7_494_LLEGEECR<|>KRT74_Q86Y46_451_LLEGEECR<|>KRT73_Q8N1N4_443_LLEGEECR<|>KRT78_P02538_422_LLEGEECR<|>KRT6A_P13647_474_LLEGEECR<|>KRT6B_P35908_474_LLEGEECR<|>KRT5_P48668_479_LLEGEECR (UniProt P48668+P35908+P13647+Q86Y46+P02538+Q7RTS7+P12036+Q8N1N4+O95678)	1.25	0.392
LANCL2_Q9NS86_248_CPLLYQWHR (UniProt Q9NS86)	-0.115	0.026
IDH3A_P50213_331_IEAACFATIK (UniProt P50213)	0.303	0.39
IL1RAP_Q9NPH3_332_SYVCHAR (UniProt Q9NPH3)	-0.0813	-0.034
KCTD12_Q96CX2_50_CTVVSVPDSLLWR (UniProt Q96CX2)	0.0972	-0.28
LDHD_Q86WU2_63_CEPPDAVVWPQNVEQVSR (UniProt Q86WU2)	-0.334	0.36
HMOX2_P30519_265_CPFYAAEQDK (UniProt P30519)	-0.451	-2.31
IPO4_Q8TEX9_726_AAHEALGQFCCALHK (UniProt Q8TEX9)	-0.0691	-0.471
ILF2_Q12905_37_PFVPHIPFDFYLCEMAFPR (UniProt Q12905)	0.0684	0.31

Target	probe-labelled cysteine peptide fold change (10 µM)	probe-labelled cysteine peptide fold change (50 µM)
KPNA5_O15131_238_NAVWALSNLCR<|>KPNA6_O60684_238_NAVWALSNLCR<|>KPNA1_P52294_240_NAVWALSNLCR (UniProt P52294+O60684+O15131)	0.0157	-0.339
KDM4C_Q9H3R0_14_MEVAEVESPLNPSCK (UniProt Q9H3R0)	0.236	0.0354
IFI16_Q16666_737_LTCFELAPK (UniProt Q16666)	-0.11	-0.0776
HSPH1_Q92598_796_ELNNTCEPVVTQPKPK (UniProt Q92598)	0.108	-0.8
KPNA6_O60684_427_YLVSLGCIKPLCDLLTVMDSK (UniProt O60684)	-0.101	-0.85
HSP90AA1_P07900_597+598_LVTSPCCIVTSTYGWTANMER (UniProt P07900)	0.115	-0.354
IMPACT_Q9P2X3_195_STFQAHLAPVVCPK (UniProt Q9P2X3)	-0.422	-1.61
HNRNPLL_Q8WVV9_505_TLSGLLEWECKTDAVEALTALNHYQIR (UniProt Q8WVV9)	-0.0924	-0.402
IKBKB_O14920_716_KSEELVAEAHNLCTLLENAIQDTVR (UniProt O14920)	0.0153	-0.00819
KPNB1_Q14974_392_DAAVMAFGCILEGPEPSQLK (UniProt Q14974)	0.132	0.441
IPO4_Q8TEX9_726_KAAHEALGQFCCALHK (UniProt Q8TEX9)	-0.0458	-0.126
LDLR_P01130_377+379_CQCEEGFQLDPHTK (UniProt P01130)	-0.198	0.243
LAP3_P28838_376_LILADALCYAHTFNPK (UniProt P28838)	0.0434	0.0196
KIDINS220_Q9ULH0_867_FLVTSATNGDVPCSDTTGIQEDADRR (UniProt Q9ULH0)	-0.0872	-0.0611
IGF2R_P11717_1856_DGGVCLLSGTK (UniProt P11717)	-0.0968	-0.169
KPNB1_Q14974_765_ESCLEAYTGIVQGLKGDQENVHPDVMLVQPR (UniProt Q14974)	0.414	-0.185
